Values joined by “and” are separate entries in the source; they are usually repeats but may differ in a detail not shown here. Equal values may be shown once. Results filed as inconclusive are left out. Some compounds were tested as several samples or in several runs, with calls that do not always agree. Active and inactive are the calls of the source. The call rests on the fitted dose curve; in most records, active means well fitted inhibition curve with a large enough effect; inconclusive means small, poorly fitted or top-dose-only effect; inactive means flat fitted curve, though single readings scatter.
Assay: P-glycoprotein substrates identified in KB-8-5-11 adenocarcinoma cell line, qHTS therapeutic library screen (AID 1346987); further: nearly all actives have a fitted effect of over 65% in size
Conditions: KB-8-5-11 (P-gp overexpressing) viability, CellTiter-Glo, 72 h; series mostly up to 44.5 µM; activity change, negative = cytotoxicity: at the top concentration
Summary of the method: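 KB-8-5-11, a colchicine-selected P-gp-overexpressing KB-3-1 subline, was grown without colchicine for the assay. Cells were seeded at 500 cells/well, dosed in concentration-response and incubated 72 h at 37 degree C, 5% CO2. Viability was read by CellTiter-Glo luminescence.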
For `C[C@]12CC[C@H]3[C@@H](CCC4=CC(=O)CC[C@@]43C)[C@H]1CC[C@H]2OC(=O)CCC1CCCC1`, the “outcome” value was “inactive”.
In the case of `c1cc2c(cc1[C@H]1OC[C@H]3[C@H]1CO[C@H]3c1ccc3c(c1)OCO3)OCO2`, the “activity change, negative = cytotoxicity” value is reported as -6.22% (inactive).
For `CC(=O)O[C@@]12CO[C@H]1C[C@H](O)[C@@]1(C)C(=O)[C@H](O)C3=C(C)[C@@H](O)C[C@@](O)([C@@H](OC(=O)c4ccccc4)[C@@H]21)C3(C)C`, the Potency was 7430 nM (active).
In the case of `C[C@@H]1CC[C@@]2(OC1)O[C@H]1C[C@H]3[C@@H]4CC=C5C[C@@H](O[C@@H]6O[C@H](CO)[C@@H](O[C@@H]7O[C@@H](C)[C@H](O)[C@@H](O)[C@@H]7O)[C@H](O)[C@@H]6O[C@@H]6O[C@@H](C)[C@H](O)[C@@H](O)[C@@H]6O)CC[C@]5(C)[C@@H]4CC[C@]3(C)[C@@H]1[C@H]2C`, the Potency is reported as 18700 nM (active).
In the case of `Nc1ccc(N=Nc2ccccc2)cc1`, the “activity change, negative = cytotoxicity” value is reported as 13.2% [at 93.4 µM] (inactive).
In the case of `N#C[C@H](O[C@@H]1O[C@H](CO[C@@H]2O[C@H](CO)[C@H](O)[C@H](O)[C@H]2O)[C@H](O)[C@H](O)[C@H]1O)c1ccccc1`, the Potency is reported as 20900 nM (active).
In the case of `C/C=C(/C)C(=O)O[C@H]1C(C)=C2[C@H]([C@@H]1OC(=O)CCCCCCC)[C@@](C)(OC(C)=O)C[C@H](OC(=O)CCC)[C@@]1(O)[C@H]2OC(=O)[C@@]1(C)O`, the Potency is reported as 2060 nM (active).
With `S=C(SSC(=S)N1CCCCC1)N1CCCCC1` the “activity change, negative = cytotoxicity” value was -2.48% (inactive).
With `CC(C)(O)C(=O)Nc1ccc([N+](=O)[O-])c(C(F)(F)F)c1` the “outcome” value was “inactive”.
In the case of `CC=C(C)C(=O)N[C@@H](c1ccccc1)[C@@H](O)C(=O)O[C@H]1C[C@@]2(O)[C@@H](OC(=O)c3ccccc3)[C@@H]3[C@]4(OC(C)=O)CO[C@@H]4C[C@H](O)[C@@]3(C)C(=O)[C@H](OC(C)=O)C(=C1C)C2(C)C`, the Potency is reported as 33.2 nM (active).
For `COc1ccc(N(C(=O)Oc2c(C)cccc2C)c2ccnc(Nc3ccc(N4CCN(C)CC4)cc3)n2)c(OC)c1`, the Potency was “inactive and 20.6 µM (active)”.
For `CC(N[C@H]1C[C@H]1c1ccccc1)c1ccc2c(c1)OCCO2` (stereo partly specified), the “activity change, negative = cytotoxicity” value was 4.57% (inactive).
For `COc1nn(CSP(=S)(OC)OC)c(=O)s1`, the “activity change, negative = cytotoxicity” value was 7.14% [at 93.4 µM] (inactive).
In the case of `O=C(N[C@@H](COc1ccc2[nH]c(=O)[nH]c2c1)c1ccccc1)c1cccn(Cc2ccc(F)c(F)c2)c1=O`, the Potency is reported as “inactive”.
For `CC(=O)Nc1ccc(OC[C@](C)(O)C(=O)Nc2ccc([N+](=O)[O-])c(C(F)(F)F)c2)cc1`, the Potency was “inactive”.
In the case of `CC(C)[C@H]1C(=O)N[C@H](CO)Cc2c[nH]c3cccc(c23)N1C`, the “activity change, negative = cytotoxicity” value is reported as -13.8% (inactive).
With `C[C@@]12OC(=O)[C@]1([C@@H](O)[C@@H]1C=CCCC1)NC(=O)[C@H]2CCCl` the Potency was 148 nM (active).
With `CO/C=C(/C(=O)OC)c1ccccc1Oc1cc(Oc2ccccc2C#N)ncn1` the Potency was 3160 nM (active).
In the case of `O=C(Nc1ccncc1)C(=O)c1cn(Cc2ccc(Cl)cc2)c2ccccc12`, the Potency is reported as 33.2 nM (active).
In the case of `N=c1c2c(-c3ccccc3)c(-c3ccccc3)n(Cc3ccccc3)c2ncn1C1CCC(O)CC1` (stereo unspecified), the Potency is reported as 935 nM (active).
For `CC(=Cc1csc(C)n1)[C@@H]1C[C@H]2O[C@]2(C)CCC[C@H](C)[C@@H](O)[C@@H](C)C(=O)C(C)(C)[C@@H](O)CC(=O)O1`, the Potency was 1 nM (active).
In the case of `CC[C@@H]1[C@@H](C)O[C@@](O)([C@@H](C)[C@H](O)[C@H](C)[C@H]2OC(=O)C=CC=C[C@@H](C)[C@@H]([C@@H](C)[C@@H](O)[C@H](C)[C@@]3(O)C[C@H](O[C@H]4C[C@H](O)[C@H](O)[C@H](C)O4)[C@H](CC)[C@@H](C)O3)OC(=O)C=CC=C[C@@H]2C)C[C@H]1O[C@H]1C[C@H](O)[C@H](O)[C@H](C)O1`, the Potency is reported as 3320 nM (active).
In the case of `CC(=O)[O][Hg][c]1ccccc1`, the Potency is reported as 259 nM (active).
In the case of `Cc1ccccc1-n1c(Cn2cnc3c(N)ncnc32)nc2cccc(C)c2c1=O`, the Potency is reported as 590 nM (active).
With `CCOC(=O)Nc1ccc(NCc2ccc(F)cc2)cc1N` the Potency was “inactive”.
For `O=S(=O)(F)Cc1ccccc1`, the “outcome” value was “inactive”.
With `COc1ccc2c(c1)[C@]13CCCCC1C(C2)N(C)CC3` (stereo partly specified) the “activity change, negative = cytotoxicity” value was -9.35% (inactive).
In the case of `CC(C)[C@]12O[C@@H]1[C@@H]1O[C@]13[C@]1(O[C@H]1C[C@@H]1C4=C(CC[C@@]13C)C(=O)OC4)[C@H]2O`, the Potency is reported as 1 nM (active).
With `O=C(Oc1ccc([N+](=O)[O-])cc1)N1CCN(Cc2cccc(Oc3ccccc3)c2)CC1` the “activity change, negative = cytotoxicity” value was 0.199% (inactive).
In the case of `Clc1ccccc1C(c1ccccc1)(c1ccccc1)n1cccn1`, the “activity change, negative = cytotoxicity” value is reported as 6.39% (inactive).
With `CC1=C(O)C(=O)C=C2C1=CC=C1[C@@]2(C)CC[C@@]2(C)[C@@H]3C[C@](C)(C(=O)O)CC[C@]3(C)CC[C@]12C` the Potency was 2960 nM (active).
In the case of `COc1cc([C@@H]2c3cc4c(cc3[C@@H](O)C3COC(=O)C32)OCO4)cc(OC)c1O` (stereo partly specified), the Potency is reported as 118 nM (active).
In the case of `C=CCON=C(C[C@H]1O[C@@H]2O[C@]3(C)CC[C@@H]4[C@H](C)CC[C@@H]([C@H]1C)[C@@]24OO3)[C@H]1O[C@@H]2O[C@]3(C)CC[C@H]4[C@H](C)CC[C@@H]([C@@H]1C)[C@@]24OO3`, the Potency is reported as 16600 nM (active).
In the case of `CC=C(C)C(=O)O[C@H]1C(C)=C2[C@@H]3OC(=O)[C@@](C)(O)[C@@]3(O)[C@@H](OC(=O)CCC)C[C@](C)(OC(C)=O)[C@@H]2[C@@H]1OC(=O)CCCCCCC`, the Potency is reported as 1870 nM (active).
With `CC(C)(O)C=CC(=O)[C@](C)(O)[C@H]1[C@H](O)C[C@]2(C)[C@@H]3CC=C4[C@@H](C=C(O)C(=O)C4(C)C)[C@]3(C)C(=O)C[C@@]12C` the Potency was 118 nM (active).
In the case of `CCOC(=O)c1c(C(C#N)=CN)c2ccc(Cl)c(Cl)c2n1C`, the “activity change, negative = cytotoxicity” value is reported as -0.772% (inactive).

From PubChem BioAssay (NCATS)
On the % scale 0 is the no-effect control and ±100 the full control effect; potency means the concentration at half of the fitted maximal effect.
